Source: PubChem BioAssay (NCATS)
Results filed as inconclusive are left out. Calls of active or inactive are those of the source. The call rests on the fitted dose curve; in most records, active means well fitted cell-killing curve with a large enough effect; inconclusive means small, poorly fitted or top-dose-only effect, or effect the other way; inactive means no such curve, though single readings can be large or run the other way.

Legend:
[1] = Quantitative High-Throughput drug screen in 47 multiple myeloma cell lines against the NCATS MIPE library collection: UTMC2_PLB cell viability assay (AID 1919868); conditions: CellTiter-Glo ATP luminescence, 48 h; series mostly up to 45.8 µM; further: nearly all actives have a fitted effect of over 55% in size; further: potency means the concentration at half of the fitted maximal effect
Procedure, shortened: (§1)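 Viability after 48 h drug exposure was measured as ATP-dependent luminescence. Cells, 500 per well, sat at 37 °C under 5% CO2; DMSO wells set 100%, media-only wells 0%.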

[2] = Quantitative High-Throughput drug screen in 47 multiple myeloma cell lines against the NCATS MIPE library collection: PE2_PLB cell viability assay (AID 1919869); conditions: PE2_PLB myeloma cells viability, ATP luminescence, 48 h; series mostly up to 45.8 µM; further: nearly all actives have a fitted effect of over 35% in size; further: potency means the concentration at half of the fitted maximal effect
Procedure, shortened: as §1

[3] = Quantitative High-Throughput drug screen in 47 multiple myeloma cell lines against the NCATS MIPE library collection: OPM2_DSMZ cell viability assay (AID 1919872); conditions: OPM2 myeloma viability, CellTiter-Glo ATP luminescence, 48 h; series mostly up to 45.8 µM; further: nearly all actives have a fitted effect of over 30% in size
Procedure, shortened: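 Approved and investigational drugs from MIPE 4.0 were added by pin tool to 500 cells per well. After 48 hours at 37C, ATP-based CellTiter-Glo luminescence indicated remaining viability.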

[4] = Quantitative High-Throughput drug screen in 47 multiple myeloma cell lines against the NCATS MIPE library collection: PCM6_Riken cell viability assay (AID 1919870); conditions: CellTiter-Glo ATP, 48 h; series mostly up to 45.8 µM; further: nearly all actives have a fitted effect of over 30% in size
Procedure, shortened: as §1

[5] = Quantitative High-Throughput drug screen in 47 multiple myeloma cell lines against the NCATS MIPE library collection: KMS11_JCRBsus cell viability assay (AID 1919873); conditions: KMS11 myeloma viability, CellTiter-Glo ATP luminescence, 48 h; series mostly up to 45.8 µM; further: nearly all actives have a fitted effect of over 50% in size; further: potency means the concentration at half of the fitted maximal effect
Procedure, shortened: as §1

[6] = Quantitative High-Throughput drug screen in 47 multiple myeloma cell lines against the NCATS MIPE library collection: KMS28BM_JCRB cell viability assay (AID 1919874); conditions: CellTiter-Glo ATP, 48 h; series mostly up to 45.8 µM; further: nearly all actives have a fitted effect of over 35% in size; further: potency means the concentration at half of the fitted maximal effect
Procedure, shortened: as §1

[7] = Quantitative High-Throughput drug screen in 47 multiple myeloma cell lines against the NCATS MIPE library collection: VP6_DJ cell viability assay (AID 1919867); conditions: ATP luminescence, 48 h; series mostly up to 45.8 µM; further: nearly all actives have a fitted effect of over 40% in size; further: potency means the concentration at half of the fitted maximal effect
Procedure, shortened: as §1

[8] = Quantitative High-Throughput drug screen in 47 multiple myeloma cell lines against the NCATS MIPE library collection: RPMI8226_ATCC cell viability assay (AID 1919871); conditions: RPMI8226 myeloma viability, CellTiter-Glo ATP luminescence, 48 h; series mostly up to 45.8 µM; further: nearly all actives have a fitted effect of over 30% in size; further: potency means the concentration at half of the fitted maximal effect
Procedure, shortened: as §1

Measured: Potency

CCN(CC)CC#CCOC(=O)C(O)(c1ccccc1)C1CCCCC1 (stereo not drawn)
inactive: [1] | [2] | [3]

CNS(=O)(=O)CCc1ccc2[nH]cc(C3CCN(C)CC3)c2c1
active: [1] 1.05 µM | [2] 1.66 µM
inactive: [4] | [3] | [5] | [6]

C[C@]12C=CC(=O)C=C1CC[C@@H]1[C@@H]2C(=O)C[C@@]2(C)[C@H]1CC[C@]2(O)C(=O)CO
inactive: [7] | [4] | [8] | [5] | [6]

CCn1cc(C(=O)O)c(=O)c2cc(F)c(N3CCNCC3)nc21
inactive: [1] | [4] | [8] | [3] | [6]

COC(c1ccccc1)(c1ccccc1)[C@H](Oc1nc(C)cc(C)n1)C(=O)O
inactive: [1] | [2] | [4] | [8] | [3] | [5] | [6]

CC(=O)[C@H]1CC[C@H]2[C@@H]3CCC4=CC(=O)CC[C@]4(C)[C@H]3CC[C@]12C
active: [7] 7.43 µM | [5] 18.7 µM | [6] 16.6 µM

COc1cccc(N(C)C(=S)Oc2ccc3c(c2)CCCC3)n1
active: [8] 18.7 µM | [5] 29.6 µM
inactive: [1] | [2] | [3]

Cc1cccc(N(C)C(=S)Oc2ccc3ccccc3c2)c1
inactive: [1] | [2] | [3] | [6]

COC(=O)Nc1nc2ccc(S(=O)c3ccccc3)cc2[nH]1 (stereo not drawn)
active: [7] 13.2 µM | [5] 8.33 µM

CCN[C@H]1C[C@H](C)S(=O)(=O)c2sc(S(N)(=O)=O)cc21
inactive: [2] | [3] | [5] | [6]

C[C@@H](NCCCc1cccc(C(F)(F)F)c1)c1cccc2ccccc12
inactive: [2] | [4] | [3] | [5] | [6]

CC(C(=O)O)c1ccc2c(c1)CC(=O)c1ccccc1S2 (stereo not drawn)
inactive: [2] | [8] | [3]

O=C(N[C@H](CO)[C@H](O)c1ccc([N+](=O)[O-])cc1)C(Cl)Cl
inactive: [3] | [5] | [6]

S=P(N1CC1)(N1CC1)N1CC1
inactive: [2] | [4] | [8] | [3] | [5] | [6]

Nc1nc(N)c2nc(CNc3ccc(C(=O)NC(CCC(=O)O)C(=O)O)cc3)cnc2n1 (stereo not drawn)
active: [5] 0.0526 µM | [6] 0.0296 µM

CCCCOc1ccc(CC(=O)NO)cc1
inactive: [4] | [6]

COc1cc2c(Nc3ccc(Br)cc3F)ncnc2cc1OCC1CCN(C)CC1
active: [8] 23.5 µM

CCN(C)C(=O)Oc1cccc([C@H](C)N(C)C)c1
inactive: [2] | [3] | [5] | [6]

CNS(=O)(=O)Cc1ccc2[nH]cc(CCN(C)C)c2c1
inactive: [4] | [8] | [3] | [5] | [6]
active: [2] 14.8 µM

CN(C)CCc1c[nH]c2ccc(CS(=O)(=O)N3CCCC3)cc12
inactive: [8] | [6]
